Pf Dd2 growth – qHTS Primary assay for Inhibitors of Plasmodium falciparum Dd2 growth in vitro; Potency, µM (doses to about 28.9 µM), for the others: at the top dose activity, negative = inhibition, most hits filed as inhibitors; 120,000 compounds, 4.3% hits; P. falciparum Dd2 growth, SYBR Green, 72 h; AID 1347417, 2020; active = well fitted inhibition curve with a large enough effect;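 also: plate controls were DMSO vehicle for no effect and reference drug for full effect; nearly all actives have a fitted effect of over 65% in size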
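Infected erythrocytes (Dd2, 0.3% parasitemia, 2.5% hematocrit final) are added to compound in RPMI-1640/Albumax II medium, grown 72 h at 37C in low oxygen, then lysed with saponin/Triton-X containing SYBR Green and read by fluorescence.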
Numbers without * were called inactive; i = inactive; [ ] = remark or other dose. Only a selection was taken, and hits are over-represented in it overall. Potency is read from the fitted curve at half-maximal effect.

SMILES	Pf Dd2 growth
Cc1nc(C2CCCC2)cc([C@H]2CN3CC[C@H]2C[C@@H]3CNC(=O)c2ccco2)n1	i
CN1CCN(C(=O)Cc2c[nH]c3ncc(-c4ccc(F)c(Cl)c4)cc23)CC1	11µM*
COc1ccc(C2(C(=O)N3CC4CC(C3)[C@H]3CCCC(=O)N3C4)CC2)cc1 (stereo not given in full)	7%
Cc1ccc(C(=O)N2CCC3(CC2)SCC(=O)N3c2ccc(F)cc2)cc1[N+](=O)[O-]	i
CCN1Cc2ccccc2NC(=O)C12CCNC2 (stereo not given)	-19%
CC1=C[C@@H](CNC(=O)Cc2ccccc2)[C@H](C(C)C)C[C@H]1Cc1nc2ccncc2[nH]1	-10%[44.1 µM]
CCCNC(=O)N(C1CCOCC1)C1CCN(C(=O)c2ccc(C)c(F)c2)CC1	175%
Cc1ccc(C#N)c(=O)n1CC(=O)Nc1ccccc1C(F)(F)F	9%
COCc1noc([C@@H]2CC(F)(F)CN2)n1	-16%
CNC(=O)N1C[C@@H](Oc2ccccc2)C[C@H]1C(=O)N1CCOCC1	-9%
COc1ccc(NC(=O)c2nc(C(O)c3ccccc3)oc2C)cn1 (stereo not given)	i
COc1cc2c(cc1OC1CCCC1)NC(=O)C21CCN(Cc2ccncc2)CC1	-4%[44.1 µM]
CCCCCn1c(=O)[nH]c2cc(C(=O)N3CCN(c4ccccc4)CC3)ccc2c1=O	9%
CC1=C[C@@H](CNC(=O)Cn2cnnn2)[C@H](C(C)C)C[C@H]1Cc1nc2ccc(C)cc2[nH]1	i
CCOc1ccc(-c2nc(C3CC(=O)N(c4ccc(OC)cc4)C3)no2)cc1 (stereo not given)	-26%
O=C(C1CCOCC1)N1CCC(Oc2cccc(F)c2)C1 (stereo not given)	i
Cc1ccc(NC(=O)CSc2nc(-c3ccco3)cc(C(F)(F)F)n2)cc1C	-29%
Cc1nc(-c2ccccc2)cc([C@H]2CN3CC[C@H]2C[C@@H]3CNC(=O)C(C)(C)C)n1	-1%[44.1 µM]
c1coc(CN2CCc3c(sc4ncnc(N5CCOCC5)c34)C2)c1	8.9µM*
C=CCNC(=O)c1c[nH]c2cccnc12	9%[44.1 µM]
O=C(CN1C(=O)NC(c2ccccc2Cl)C2=C1COC2=O)Nc1ccc(Cl)cc1 (stereo not given)	i
COc1ccccc1-c1ccnc(-c2nnc(C)n2CCN2CCOCC2)c1	i
CCCC(=O)N1Cc2ccccc2CC2(CCCN2CCC)C1 (stereo not given)	8.9µM*
CCCCN1CCN(c2nc(-c3ccccc3)nc3c2CCNC3)CC1=O	11µM*
CN1CC2(CCN(C(=O)Cn3c(=O)oc4ccccc43)CC2)CC1C(=O)N1CCOCC1 (stereo not given)	-7%
SMILES	Pf Dd2 growth
C#C[C@H]1CN2CC[C@H]1C[C@@H]2CNS(=O)(=O)c1ccc(C)cc1	-9%[44.1 µM]
CS(=O)(=O)N1CCCN(C(=O)C2CCC2)CCNC(=O)CC1c1ccccc1 (stereo not given)	-15%
Cc1ccc(-n2c(C3CCN(C(=O)COc4ccc(F)cc4)CC3)n[nH]c2=O)cc1	-15%
Cc1noc(C)c1C(=O)NC1CCCc2c1[nH]c1c(Cl)cccc21 (stereo not given)	-8%
CCOC(=O)C1=C(C)N=C2SC=C(CC(=O)NCC3CC3)N2C1c1cc(OC)ccc1OC (stereo not given)	i
CCNC(=O)O[C@@H]1CO[C@H]2[C@@H]1OC[C@@H]2NC(=O)c1ccccn1	9%[44.1 µM]
CCN(C(=O)Cn1c(SCC(=O)Nc2ccc(OC)cc2)nc2ccccc21)c1cccc(C)c1	10µM*
C[C@@H]1CN(C(=O)Cc2cc(F)cc(Cl)c2)CC[C@]1(C)O	-1%
COc1ccccc1-c1cc([C@H]2CN3CC[C@H]2C[C@@H]3CNC(=O)CCC(=O)O)nc(C)n1	2%
CN(C)CCCNC(=O)c1cc2c(n1C)CCN(Cc1ccc(F)cc1)C2	-20%
CCOC(=O)c1ccc(N2C(=O)c3[nH]nc(-c4ccc(OCC)cc4)c3C2c2ccc(OC)cc2OC)cc1 (stereo not given)	7.9µM*
Oc1ccc(-c2nc(C3CC3)nc3c2CCN(Cc2ccc(F)cc2)CC3)cc1	4µM*
COCCn1ncc(N2CCC(C(=O)NCCCN3CCc4ccccc4C3)C2)cc1=O (stereo not given)	i
CCN(C(=O)Cc1nc(-c2ccc(OC)cc2)no1)c1cccc(Cl)c1	-29%
CCc1cccc2c(C(CC(=O)NC(C)C(C)C)c3ccc(OC)c(OC)c3)c[nH]c12 (stereo not given)	-4%
COc1ccc(-c2nc(C3CC3)nc3c2CN(S(=O)(=O)c2cccc(OC)c2)CC3)cc1	-28%
COc1ccccc1OC1CCN(Cc2cc3n(n2)CCNC3)CC1	-16%
COc1ccc(CN2C[C@@H]3C(=O)N(CCN4CCc5ccccc5C4)C(=O)[C@@H]3C2)cc1	-22%
O=C(Nc1ccccc1)c1cccc2c(=O)c3c([nH]c12)CCCC3	4.5µM*
CC[C@H]1CN(C(=O)Nc2cccc(OC)c2)CC[C@H]1CC(=O)NCc1ccccc1	13µM*
COc1ccc(CCc2nc3nccc(-c4ccc(OC)c(OC)c4)n3n2)cc1	13µM*

From PubChem BioAssay
